# Test results reported in PubChem BioAssay (Tox21).
# Results filed as inconclusive are left out. A call without a number means that no potency is given here. Activity calls are given as the source filed them. Unless noted, calls come from the whole dose curve; as a rule, active = well fitted curve in the direction sought with a large enough effect in the repeat runs; inconclusive = weak or mixed curves; inactive = no such curve, though single readings can be large; an effect the other way counts as inactive or inconclusive.
# Tests used:
# [1] = target: Aryl hydrocarbon receptor (Homo sapiens) (UniProt P35869); test: qHTS assay to identify small molecule that activate the aryl hydrocarbon receptor (AhR) signaling pathway (AID 743085); note: nearly all actives have a fitted effect of over 15% in size; note: potency is the fitted concentration of half-maximal effect;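 for activation: HG2L7.5c1 human HepG2 liver cells with stably integrated DRE-driven firefly reporter; series mostly up to about 70 µM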
# In short: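 Cell line HG2L7.5c1 (human hepatoma, 20× DRE-luc). Plated, 5 h 37C, compound/DMSO added, 24 h 37C. CellTiter-Fluor 30 min 37C → fluorescence; then ONE-Glo 30 min RT → luminescence.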
# [2] = qHTS assay to identify small molecule that activate the aryl hydrocarbon receptor (AhR) signaling pathway - cell viability counter screen (AID 743086); note: nearly all actives have a fitted effect of over 45% in size; note: potency is the fitted concentration of half-maximal effect
# In short: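 Cytotoxicity counter screen: CellTiter-Fluor signal (30 min, 37 C) in 4000 HepG2 cells/well carrying the DRE-luciferase reporter, following 24 h compound exposure at 37 C.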
# [3] = qHTS assay to identify small molecule antagonists of the peroxisome proliferator-activated receptor gamma (PPARg) signaling pathway - cell viability counter screen (AID 743194); note: nearly all actives have a fitted effect of over 55% in size; note: potency is the fitted concentration of half-maximal effect
# In short: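 Viability was measured as CellTiter-Glo luminescence in GeneBLAzer PPARg UAS-bla HEK293H cells. These cells had been exposed 17 h at 37 C to compounds together with rosiglitazone at 50 nM final, with the beta-lactamase readout taken in the same wells.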
# [4] = qHTS assay for small molecule agonists of the antioxidant response element (ARE) signaling pathway - cell viability counter screen (AID 743203; calls by dose curve; note: nearly all actives have a fitted effect of over 55% in size; note: potency is the fitted concentration of half-maximal effect)
# In short: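 Cytotoxicity was tested in parallel with the ARE reporter screen. ARE-bla HepG2 cells were exposed to compounds for 16 hrs, and viability was taken from CellTiter-Glo luminescence.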
# [5] = qHTS assay for small molecule activators of the heat shock response signaling pathway - cell viability counter screen (AID 743209); note: nearly all actives have a fitted effect of over 50% in size; note: potency is the fitted concentration of half-maximal effect
# In short: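 Cytotoxicity counter screen run in parallel with the HSE beta-lactamase reporter, using the same wells. HeLa HSE-bla cells received compound for 5 h at 37 C; ATP-based CellTiter-Glo luminescence was measured after 30 min at room temperature.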
# [6] = qHTS assay for small molecule activators of the heat shock response signaling pathway (AID 743210; active = well fitted activation curve with a large enough effect in the signal ratio in the repeat runs, with a control signal flat, not every such curve was filed as active; the % refers to the signal ratio; note: series mostly up to about 63 µM)
# In short: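 Compound exposure lasted 5 h at 37 C in HeLa cells carrying a heat-shock-element-driven beta-lactamase reporter. Read-out: fluorescence intensity after 2.5 h room-temperature loading with LiveBLAzer B/G FRET substrate.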
# [7] = target: Peroxisome proliferator-activated receptor gamma (Homo sapiens) (UniProt P37231); test: qHTS assay to identify small molecule agonists of the peroxisome proliferator-activated receptor gamma (PPARg) signaling pathway (AID 743094; active = well fitted activation curve with a large enough effect in the signal ratio in the repeat runs, not every such curve was filed as active; the % refers to the signal ratio; note: potency is the fitted concentration of half-maximal effect)
# In short: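 Cells from the PPARg UAS-bla HEK293H line are plated and incubated 5 h at 37C. Compounds in DMSO are pinned in and left 17 h at 37C. LiveBLAzer B/G substrate is then added for 1 h at room temperature before fluorescence is measured.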
# [8] = target: Peroxisome proliferator-activated receptor gamma (Homo sapiens) (UniProt P37231); test: qHTS assay to identify small molecule antagonists of the peroxisome proliferator-activated receptor gamma (PPARg) signaling pathway (AID 743191; calls by dose curve; note: series mostly up to about 63 µM; nearly all actives have a fitted effect of over 30% in size)
# In short: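 Beta-lactamase reporter under UAS control in HEK293H PPARg-bla cells; compound treatment 17 h at 37C. Read-out: fluorescence intensity after 1 h room-temperature incubation with LiveBLAzer B/G FRET substrate.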
# [9] = qHTS assay to identify aromatase inhibitors - cell viability counter screen (AID 743084);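 note: cells stimulated with testosterone during compound exposure; potency is the fitted concentration of half-maximal effect; nearly all actives have a fitted effect of over 55% in size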
# Chain of Aryl hydrocarbon receptor (Homo sapiens) (P35869 whole entry, looked up): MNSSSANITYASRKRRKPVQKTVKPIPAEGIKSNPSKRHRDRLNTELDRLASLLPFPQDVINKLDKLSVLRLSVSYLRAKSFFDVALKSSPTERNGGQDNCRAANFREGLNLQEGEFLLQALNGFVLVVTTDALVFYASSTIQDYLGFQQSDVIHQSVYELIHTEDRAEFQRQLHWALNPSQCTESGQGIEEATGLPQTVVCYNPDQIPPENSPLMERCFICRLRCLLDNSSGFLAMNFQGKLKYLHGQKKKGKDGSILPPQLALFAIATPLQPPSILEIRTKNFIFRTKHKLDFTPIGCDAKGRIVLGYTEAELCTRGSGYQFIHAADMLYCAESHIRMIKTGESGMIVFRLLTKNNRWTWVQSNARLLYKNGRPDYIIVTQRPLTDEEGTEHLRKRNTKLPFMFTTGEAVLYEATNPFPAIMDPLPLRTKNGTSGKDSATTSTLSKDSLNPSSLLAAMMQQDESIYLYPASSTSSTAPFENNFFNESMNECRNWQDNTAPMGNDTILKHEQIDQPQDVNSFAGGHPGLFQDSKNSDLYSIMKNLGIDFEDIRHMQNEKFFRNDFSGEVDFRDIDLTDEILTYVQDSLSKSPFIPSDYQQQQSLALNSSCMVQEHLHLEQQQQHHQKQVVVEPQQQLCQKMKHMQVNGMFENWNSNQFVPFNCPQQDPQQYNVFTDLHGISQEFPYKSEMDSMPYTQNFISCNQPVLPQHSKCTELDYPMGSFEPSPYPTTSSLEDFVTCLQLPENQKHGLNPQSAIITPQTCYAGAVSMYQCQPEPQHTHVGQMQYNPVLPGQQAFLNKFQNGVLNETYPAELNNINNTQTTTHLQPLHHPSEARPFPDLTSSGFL
# Chain of Peroxisome proliferator-activated receptor gamma (Homo sapiens) (P37231 whole entry, looked up): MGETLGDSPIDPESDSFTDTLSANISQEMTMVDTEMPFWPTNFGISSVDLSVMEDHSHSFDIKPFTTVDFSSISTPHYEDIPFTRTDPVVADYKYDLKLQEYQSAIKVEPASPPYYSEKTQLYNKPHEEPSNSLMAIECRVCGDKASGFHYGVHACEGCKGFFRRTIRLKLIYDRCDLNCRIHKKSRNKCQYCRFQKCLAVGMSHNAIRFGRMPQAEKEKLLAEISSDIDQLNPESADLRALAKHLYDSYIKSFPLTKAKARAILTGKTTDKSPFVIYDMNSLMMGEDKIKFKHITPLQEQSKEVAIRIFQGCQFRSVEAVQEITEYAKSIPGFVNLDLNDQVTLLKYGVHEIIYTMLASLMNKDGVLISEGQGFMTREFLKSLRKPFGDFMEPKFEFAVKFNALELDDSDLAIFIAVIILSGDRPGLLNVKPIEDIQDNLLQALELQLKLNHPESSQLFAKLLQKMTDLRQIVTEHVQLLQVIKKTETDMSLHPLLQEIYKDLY
compound,measurement,setting,value
CN[C@H]1CC[C@@H](c2ccc(Cl)c(Cl)c2)c2ccc(S(N)(=O)=O)cc21,Potency,[1],inactive
same,Potency,[2],61.1 µM (active)
same,Potency,[3],49 µM (active)
same,Potency,[4],24.3 µM (active)
same,Potency,[5],inactive
same,outcome,[6],inactive
O=C1OC(O)C(C(Cl)Cl)=C1Cl (stereo not drawn),Potency,[1],inactive
same,Potency,[4],inactive
CS(=O)(=O)c1ccc([C@@H](CC2CCCC2)C(=O)Nc2cnccn2)cc1Cl,Potency,[1],inactive
CN1CCN(c2ccccc2/C=C2\SCCN(c3ccc(Cl)c(Cl)c3)C2=O)CC1,Potency,[1],inactive
same,Potency,[3],49 µM (active)
same,Potency,[4],24.3 µM (active)
same,Potency,[5],54.9 µM (active)
Cc1cc(N)c2ccccc2[n+]1CCCCCCCCCC[n+]1c(C)cc(N)c2ccccc21,Potency,[1],inactive
same,Potency,[2],inactive
same,Potency,[7],inactive
CC[C@@H](C(=O)[C@@H](C)[C@@H](O)[C@H](C)CCc1ccc(C)c(O)c1C(=O)O)[C@H]1O[C@](CC)([C@H]2CC[C@](O)(CC)[C@H](C)O2)C[C@@H]1C,Potency,[1],inactive
same,Potency,[2],29.8 µM (active)
same,Potency,[7],inactive
Cc1ccc2nc(-c3ccc(N)cc3)sc2c1S(=O)(=O)O,Potency,[1],4.26 µM (active)
same,Potency,[2],inactive
same,Potency,[3],inactive
same,Potency,[4],inactive
same,Potency,[5],inactive
O=C(CCN1CCC(c2ccccc2)C1)c1ccc2c(c1)OCCO2 (stereo not drawn),Potency,[1],inactive
same,Potency,[2],inactive
same,Potency,[7],inactive
same,Potency,[3],inactive
same,Potency,[4],inactive
same,Potency,[5],13.3 µM (active)
CC(=O)Nc1ccc(OC(C)=O)cc1,Potency,[2],inactive
COc1cc2c(c(OC)c1OC)-c1c(cc3c(c1OC)OCO3)C[C@@H](C)[C@](C)(O)C2,Potency,[2],29.8 µM (active)
same,Potency,[7],inactive
CCC(C)(C)c1ccc(CC(C)CN2C[C@@H](C)O[C@@H](C)C2)cc1 (stereo partly drawn),Potency,[2],inactive
same,Potency,[8],inactive
same,Potency,[4],inactive
same,Potency,[5],inactive
same,outcome,[6],inactive
CC(O)(c1ccc(Cl)cc1)c1ccc(Cl)cc1,Potency,[2],inactive
same,Potency,[3],inactive
same,Potency,[5],inactive
same,outcome,[6],inactive
CO/N=C(\C(=O)N[C@@H]1C(=O)N2C(C(=O)O)=C(COC(C)=O)CS[C@H]12)c1csc(N)n1 (stereo in doubt),Potency,[2],inactive
O=C(CCCCCCCCc1cccnc1)N1CCC(C=C(c2ccccc2)c2ccccc2)CC1,Potency,[1],inactive
same,Potency,[2],inactive
same,Potency,[3],19.5 µM (active)
same,Potency,[4],15.4 µM (active)
same,Potency,[5],inactive
CN1CCN(CCCN2c3ccccc3Sc3ccc(Cl)cc32)CC1,Potency,[1],9.44 µM (active)
same,Potency,[2],23.7 µM (active)
same,Potency,[4],29.8 µM (active)
same,Potency,[5],inactive
same,outcome,[6],inactive
COc1cc(NS(C)(=O)=O)ccc1Nc1c2ccccc2nc2ccccc12,Potency,[2],13.3 µM (active)
same,Potency,[7],21.3 µM (active)
NCCCC(=O)O,Potency,[1],inactive
same,Potency,[2],inactive
same,Potency,[7],inactive
CN1CC[C@H](c2c(O)cc(O)c3c(=O)cc(-c4ccccc4Cl)oc23)[C@H](O)C1,Potency,[3],inactive
same,Potency,[4],inactive
same,outcome,[6],inactive
CC(Cc1ccc(O)c(O)c1)C(C)Cc1ccc(O)c(O)c1 (stereo not drawn),Potency,[1],inactive
same,Potency,[4],61.1 µM (active)
same,Potency,[5],inactive
CCCCCCCC[N+](C)(C)CCCCCCCC,Potency,[1],inactive
same,Potency,[2],inactive
same,Potency,[7],inactive
Clc1nc(C(Cl)(Cl)Cl)c(Cl)c(Cl)c1Cl,Potency,[1],61.1 µM (active)
same,Potency,[2],inactive
same,Potency,[3],38.9 µM (active)
same,Potency,[4],30.6 µM (active)
same,Potency,[5],17.4 µM (active)
Cc1cc(CC(C)CC(C)(C)C)n(O)c(=O)c1 (stereo not drawn) (tested in a mixture with another compound),Potency,[1],inactive
same,Potency,[2],inactive
same,Potency,[7],inactive
CCCCCCCC1CCC(=O)O1 (stereo not drawn),Potency,[1],inactive
CCCCCCCCOC(=O)c1cc(O)c(O)c(O)c1,Potency,[9],54.5 µM (active)
same,Potency,[3],34.7 µM (active)
same,Potency,[4],54.5 µM (active)
COc1cccc(-c2ccc(/C=C\CN3CCCCCC3)cc2Cl)c1,Potency,[2],inactive
same,Potency,[7],inactive
same,Potency,[3],43.4 µM (active)
same,Potency,[4],54.2 µM (active)
